# Shown is part of a subset that was picked to be rich in hits.
# Pf Dd2 growth – qHTS Primary assay for Inhibitors of Plasmodium falciparum Dd2 growth in vitro. Potency, µM (series often up to 28.9 µM), inactives show at the highest dose activity, negative = inhibition, hits mostly inhibitors. P. falciparum Dd2 growth, SYBR Green, 72 h. 120,000 compounds, 4.3% hits; active = well fitted inhibition curve with a large enough effect;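 note: plate controls were DMSO vehicle for no effect and reference drug for full effect; nearly all actives have a fitted effect of over 65% in size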
#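 Readout: SYBR Green fluorescence, 485 nm excitation, 535 nm emission, after ~16 h lysis at 37C. Before that, Dd2-infected red cells (2.5% hematocrit) grew 72 h with compound, 29 uM top final concentration.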
# * marks the source's active call; other numbers are inactive results; i = inactive; [ ] = remark or other dose. Potency is the fitted concentration of half-maximal effect.
SMILES,Pf Dd2 growth
Cc1ccc(Cl)cc1NC(=O)c1ccc(-c2nc(CSc3ccccc3)c(C)o2)cc1,i
Cc1cccc(NC(=O)CC2=C3CCCCC3N(C)C2=O)c1 (configuration not stated),-12%
CS(=O)(=O)c1ncc(N(Cc2ccccc2)Cc2ccco2)c(C(=O)Nc2cccc(C(F)(F)F)c2)n1,6.3µM*
CN1C(=O)C2(CCN(C(=O)c3cccc(F)c3)C2)c2ccccc21 (configuration not stated),i
COCCc1nn2c(=O)cc(COC(=O)c3ccc(Br)cc3)nc2s1,-14%
CCN1C(=O)C2(CCN(S(=O)(=O)c3ccc(C)c(C)c3)CC2)c2ccccc21,i
Cc1cnc(CCN)n1CC1CC1,i
COC(=O)c1cnc2c(c1)n(CCCn1cnnn1)c(=O)n2C1CCCCC1,13%
Cc1ccc(-n2ncc3c(NC4CCCCCC4)ncnc32)cc1Cl,i
O=C(NC1CCCCC1)O[C@@H]1CO[C@H]2[C@@H]1OC[C@@H]2NC(=O)c1ccccc1,-9%[44.1 µM]
COc1ccc(-c2nc3scc(CCNC(=O)Cc4ccc(F)cc4)n3n2)cc1,-12%
O=C1CC(c2ccccc2)N(C(=O)C2CC2)CCCN(C(=O)c2ccco2)CCN1 (configuration not stated),14%
COc1ccc(CNC(=O)NC2CCc3n[nH]c(=O)n3CC2)cc1 (configuration not stated),i
CCC(=O)Nc1sc2c(c1C(=O)Nc1ccc(OC)cc1)CCC(C(C)(C)C)C2 (configuration not stated),-2%
CCOc1ccccc1N1CCN(Cc2ccc(=O)n(CC)c2)CC1,-7%
COc1cc(CN2CCOCC2)ccc1OCC(O)CN1CCSCC1 (configuration not stated),-8%
COc1ncccc1Nc1cnc2ccc(N(C)C)nn12,i
Fc1cccc(-c2nnn3c2nc(NC2CCCCC2)c2ccccc23)c1,8.9µM*
COc1ccc(C(=O)N2CCc3nc(C4CC4)nc(-c4ccc(Cl)cc4)c3CC2)cc1,10µM*
CCCNC(=O)c1ccc2c(c1)N=C(CCC)c1ccccc1S2,i
COCCC(=O)NCCC1CCN(C(=O)Nc2cc(F)ccc2F)CC1,-3%
O=C(Cc1c[nH]c2ccccc12)NCc1cccnc1N1CCOCC1,-1%
CCCCc1ccc(NC(=O)Cn2c(C)cc3nc4n(c(=O)c32)CCCCC4)cc1,-9%
CC(=O)N[C@H]1CC[C@]2(C)CCC([C@H](C)C(=O)NCc3ccc(F)cc3)[C@H](O)[C@H]2[C@@H]1C (some centres not stated),i
Cc1cccc(CN2CCCCC23Cc2ccccc2CNC3=O)n1 (configuration not stated),10µM*
SMILES,Pf Dd2 growth
Cc1cnc(C2CCOCC2)n1CC1CCN(C(=O)CC2CCCC2)CC1,-15%
O=C(COc1ccccc1)N1CCC2(CC1)CN(Cc1ccccc1)CC2CO (configuration not stated),5µM*
O=C(c1ccc(C(F)(F)F)cc1)N1CCn2c(nnc2-c2cccnc2)C1,12%
Cn1ccnc1-c1ccc(N2CC[C@](C)(O)[C@@H](O)C2)nn1,0%
Cc1noc(-c2cccn3c(CNC(=O)c4ccoc4)nnc23)n1,i
CC[C@H](C)[C@H](N)C(=O)N1CCC2(CC1)Nc1ccccc1NC2=O,-5%
COCCn1ccc2c(C3=CCOCC3)nc(-c3cccc(CO)c3)cc21,i
CNC(=O)c1cc(-c2ccc(N3CCOCC3)cc2)cc2c1OCCN2Cc1cccnc1,10µM*
CCNC(=O)N1CCC(Cc2ncc(C)n2C(C)C)C1 (configuration not stated),8%
CC1=C[C@@H](CO)[C@H](C(C)C)C[C@H]1CC(=O)NCc1ccc(C(F)(F)F)cc1,-14%[44.1 µM]
COc1ccc(C(=O)c2cnc3ccc(C)cc3c2S(=O)(=O)c2ccccc2)cc1,11µM*
CC(C)c1ccc(S(=O)(=O)c2nnn3c2nc(N2CCOCC2)c2ccccc23)cc1,-29%
Fc1ccccc1CN1CCOC[C@H](Oc2cnccn2)C1,-16%[44.1 µM]
Cc1ccc(CN(Cc2cccn2-c2nnc(N3CCCC3=O)s2)C(=O)Nc2cc(C)cc(C)c2)cc1,3.2µM*
COC[C@@H]1CN(C(=O)Cc2cccc(OC)c2)C[C@H]1c1nc(C)no1,14%
CCOc1ccccc1CN(CCc1ccc2c(c1)OCO2)Cc1cc(OC)c(OC)cc1OC,4µM*
Cc1cccc(-c2noc([C@@H]3Cc4nc[nH]c4CN3C(=O)Nc3cccc(F)c3)n2)c1,13µM*
C[C@@H]1C(=O)O[C@H]2[C@H]1CC[C@@]1(C)Cc3sc(NC(=O)COc4ccccc4)nc3[C@@H](C)[C@H]21,7.1µM*
CCCc1noc(-c2cccn3c(CNC(=O)Cc4ccc(Cl)cc4)nnc23)n1,-1%
COc1ccc([S+](=O)([O-])N2CCC(N3CCOCC3=O)CC2)cc1,13%
O=C(O)c1cn(C2CCCCCC2)nn1,-6%
COc1ccc(S(=O)(=O)c2c(O)c3ccc(C(=O)NCc4ccc(Cl)cc4)cc3[nH]c2=O)cc1,-3%
CCOCC(=O)N[C@@H]1CN(Cc2ccccc2)C[C@H]1CN(C)C,i
Cc1ccc(O)c(NC(=O)c2noc3c2CCCCC3)c1,4.5µM*
O=C(Cn1cc(S(=O)(=O)Cc2ccccc2F)c2ccccc21)Nc1ccc(F)c(Cl)c1,i
SMILES,Pf Dd2 growth
CC(C)NC(=O)N[C@H]1C[C@@H](c2nc(-c3ccncc3)no2)N(C)C1,-18%[44.1 µM]
CN1C[C@@H](NC(=O)c2cnccn2)C[C@H]1c1nc(-c2ccc(OC(F)(F)F)cc2)no1,14µM*
CCOC(=O)c1c(C)n(-c2ccccc2)c2ccc(OC(=O)c3ccccc3)cc12,2.8µM*
COc1ccc(CN2CCCC(C)(NC(C)=O)C2)c2ccccc12 (configuration not stated),i
CC1(c2ccccc2)N(Cc2cccnc2)C(=O)OC12CCN(Cc1ccccc1Cl)CC2 (configuration not stated),-9%
CN(C)CCNC(=O)c1nc2nc(-c3ccccc3)c(Nc3ccc(F)cc3)cc2n1C,7.1µM*
CCN1CCC2(CCC1=O)CN(Cc1cccc3cccnc13)CCN2C (configuration not stated),-24%
O=C(c1ccoc1)N1CCC2(CC1)CN(C1CCC1)CC2CO (configuration not stated),8%
Cc1ccnc(C(NC(=O)CCc2cc3n(n2)CCCNC3)C2CC2)c1 (configuration not stated),-5%
Cc1ccc(CNC(=O)c2noc(-c3ccc4c(c3)OCO4)n2)cc1,i
CCCc1cc(C(=O)N(C)CCOc2ccccc2CC)n(C)n1,-25%
Cc1ccc(CN2CCC3(CC2)NC(=O)c2ccccc2O3)cc1,-4%[44.1 µM]
CCn1ncc(N2CCC(NC(=O)c3ccc(C)c(F)c3)CC2)cc1=O,-19%
Cn1cnc(C(=O)N2[C@@H]3CC[C@H]2CC(NC(=O)c2ccc(F)cc2)C3)c1 (some centres not stated),-21%
O=C(C1COc2ccccc2O1)N1CCN(c2cc(-c3ccc(Cl)cc3)[nH]n2)CC1 (configuration not stated),i
COc1cccc(CN2CCOC3CCN(Cc4cccc(Cl)c4)CC3C2=O)c1 (configuration not stated),i

# Screens (PubChem BioAssay)
